“And” between values parts separate entries of the source, which are not always exact repeats. Identical values can stand only once. Records with an inconclusive call do not appear. The source made the active and inactive calls. The call rests on the fitted dose curve; in most records, active means well fitted curve in the direction sought with a large enough effect; inconclusive means small, poorly fitted or top-dose-only effect, or another doubt; inactive means no such curve, though single readings can be large; an effect the other way counts as inactive or inconclusive.
How the values were obtained:
[1] = system: KB-3-1; test: Cytotoxic Profiling of Annotated Libraries Using Quantitative High-Throughput Screening (AID 1296008); details: Five cell lines viability, CellTiter-Glo ATP luminescence, 48-72 h; max response: hits give low values; further: nearly all actives have a fitted effect of over 60% in size; on max response: on the % scale 0 is the no-effect control and ±100 the full control effect
How it was run: (§1)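 Cytotoxicity was measured as CellTiter-Glo ATP luminescence, read after 10 min at room temperature. Compound treatment of the cells lasted 48 or 72 hr at 37 degrees Celsius in a qHTS format.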

[2] = system: NIH3T3; test: as above; details: Five cell lines viability, CellTiter-Glo ATP luminescence, 48-72 h; max response: hits give low values
How it was run: as §1

[3] = system: HACAT; test: qHTS assay to identify novel small-molecules to repurpose for Merkel cell carcinoma treatment (AID 1296009); details: MCC and control cell lines, CellTiter-Glo viability, 72 h; at 44.8 µM (top of the series) unless noted; further: nearly all actives have a fitted effect of over 60% in size
How it was run: (§2)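 After compound transfer in DMSO, plates were kept 72 hr at 37 degree celsius. Luminescent ATP signal from CellTiter-Glo served as viability measure, normalized against DMSO and no-cell controls.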

[4] = system: HEK293T; test: as above; details: MCC and control cell lines, CellTiter-Glo viability, 72 h; series mostly up to 44.8 µM
How it was run: as §2

[5] = system: C33A; test: Primary qHTS to identify gynecologic anti-cancer compounds using libraries of approved drugs and bioactive compounds (AID 1345084); details: Gynecologic cancer cell panel viability, ATPlite luminescence, 48 h; series mostly up to 57.5 µM; further: on the % scale 0 is the no-effect control and ±100 the full control effect; nearly all actives have a fitted effect of over 55% in size
How it was run: (§3)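 ATP-based viability (ATPlite), 1,000 cells/well, 16 h pre-incubation, 48 h compound at 37 C, 5% CO2, 15 min RT before read.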

[6] = system: CAOV3; test: as above; details: Gynecologic cancer cell panel viability, ATPlite luminescence, 48 h; series mostly up to 57.5 µM
How it was run: as §3

[7] = system: CASKI; test: as above; details: Gynecologic cancer cell panel viability, ATPlite luminescence, 48 h; series mostly up to 57.5 µM
How it was run: as §3

[8] = system: Es-2; test: as above; details: Gynecologic cancer cell panel viability, ATPlite luminescence, 48 h; series mostly up to 57.5 µM
How it was run: as §3

[9] = system: HeLa; test: as above; details: Gynecologic cancer cell panel viability, ATPlite luminescence, 48 h; series mostly up to 57.5 µM
How it was run: as §3

[10] = system: Hek293T; test: as above; details: Gynecologic cancer cell panel viability, ATPlite luminescence, 48 h, control line for the selectivity index; series mostly up to 57.5 µM
How it was run: as §3

[11] = system: JEG-3; test: as above; details: Gynecologic cancer cell panel viability, ATPlite luminescence, 48 h; series mostly up to 57.5 µM
How it was run: as §3

[12] = system: OV90; test: as above; details: Gynecologic cancer cell panel viability, ATPlite luminescence, 48 h; series mostly up to 57.5 µM
How it was run: as §3

[13] = system: PA-1; test: as above; details: Gynecologic cancer cell panel viability, ATPlite luminescence, 48 h; series mostly up to 57.5 µM
How it was run: as §3

[14] = system: NIH3T3; test: qHTS assay to identify novel small-molecules to repurpose for Merkel cell carcinoma treatment (AID 1296009); details: MCC and control cell lines, CellTiter-Glo viability, 72 h; at 44.8 µM (top of the series) unless noted; further: nearly all actives have a fitted effect of over 60% in size
How it was run: as §2

COC(=O)C1C(CC(C)=O)C=CC(O)C12Oc1cc(C)cc(O)c1C2=O (centres undefined)
inactive: max response [1] 4.45% | max response [2] 3.58% | outcome [3] | Potency [4] | Potency [5] | Potency [6] | Potency [7] | Potency [8] | Potency [9] | Potency [10] | Potency [11] | Potency [12] | Potency [13]

O=C1NC(=Nc2ccccc2F)S/C1=C\c1ccc(C(=O)O)cc1
inactive: outcome [1] | max response [2] -1.07% | outcome [3] | Potency [4] | Potency [5] | Potency [6] | Potency [8] | Potency [9] | Potency [10] | Potency [11] | Potency [12] | Potency [13]

c1ccc(Nc2nc3c(s2)CCCc2[nH]ncc2-3)nc1
inactive: outcome [1] | max response [2] 3.95% | outcome [3] | Potency [4] | Potency [5] | Potency [6] | Potency [7] | Potency [8] | Potency [10] | Potency [11] | Potency [12] | Potency [13]

C=C1CC2(C(=O)O)CC1CCC2C1(C)CCCC2(C)C(=O)OC(O)C21 (centres undefined)
inactive: outcome [1] | max response [2] 0.0241% | outcome [3] | Potency [4] | Potency [5] | Potency [6] | Potency [8] | Potency [9] | Potency [10] | Potency [11] | Potency [12] | Potency [13]

CC[C@H]1OC(=O)C[C@@H](O)[C@H](C)[C@@H](O[C@@H]2O[C@H](C)[C@@H](O)[C@H](N(C)C)[C@H]2O)[C@@H](CCN2C[C@H](C)C[C@H](C)C2)C[C@@H](C)C(=O)/C=C/C(C)=C/[C@@H]1CO[C@@H]1O[C@H](C)[C@@H](O)[C@@H](OC)[C@H]1OC
inactive: max response [1] 2.68% and 4.42% | outcome [2] | outcome [3] | outcome [14] | Potency [5] | Potency [6] | Potency [7] | Potency [8] | Potency [9] | Potency [10] | Potency [11] | Potency [12] | Potency [13]

N#CCc1ccc(O)cc1O[C@@H]1O[C@H](CO)[C@@H](O)[C@H](O)[C@H]1O
inactive: max response [1] -0.902% | outcome [2] | Potency [4] | outcome [14] | Potency [5] | Potency [6] | Potency [7] | Potency [8] | Potency [9] | Potency [10] | Potency [11] | Potency [12] | Potency [13]

CC(C)N(C[C@H]1O[C@@H](n2cnc3c(N)ncnc32)[C@H](O)[C@@H]1O)C1CC(CCc2nc3ccc(C(C)(C)C)cc3[nH]2)C1 (some centres undefined)
inactive: max response [1] 5.25% | max response [2] -7.24% and -17.7% | outcome [3] | Potency [5] | Potency [6] | Potency [7] | Potency [8] | Potency [9] | Potency [10] | Potency [11] | Potency [12] | Potency [13]

CCC(CCO[C@@H]1O[C@H](CO[C@H]2OC[C@](O)(CO)[C@H]2O)[C@@H](O)[C@H](O)[C@H]1O)C(C)(C)O (some centres undefined)
inactive: outcome [1] | max response [2] 1.97% | outcome [3] inactive [at 17.4 µM] | Potency [4] | Potency [5] | Potency [7] | Potency [8] | Potency [9] | Potency [10] | Potency [11] | Potency [12] | Potency [13]

CC1(C)CC[C@]2(C(=O)O[C@@H]3O[C@H](CO)[C@@H](O)[C@H](O)[C@H]3O)CC[C@]3(C)C(=CCC4[C@@]5(C)C[C@@H](O)[C@H](O)[C@@](C)(CO)C5CC[C@]43C)C2C1 (some centres undefined)
inactive: outcome [1] | max response [2] -1.65% | outcome [3] inactive [at 17.4 µM] | Potency [4] | Potency [5] | Potency [7] | Potency [8] | Potency [9] | Potency [10] | Potency [11] | Potency [12] | Potency [13]

CC1=CC(=O)CC(C)(CO[C@@H]2O[C@H](CO)[C@@H](O)[C@H](O)[C@H]2O)C1(O)/C=C/C(C)=C/C(=O)O (some centres undefined)
inactive: outcome [1] | outcome [2] | Potency [4] | outcome [14] inactive [at 17.4 µM] | Potency [5] | Potency [6] | Potency [7] | Potency [8] | Potency [9] | Potency [10] | Potency [11] | Potency [12] | Potency [13]

CN1CCC(c2c[nH]c3ccc(NC(=O)c4ccc(F)cc4)cc23)CC1
inactive: max response [1] 7.4% | max response [2] -0.678% | outcome [3] | Potency [4] | Potency [5] | Potency [7] | Potency [8] | Potency [9] | Potency [10] | Potency [11] | Potency [12] | Potency [13]

NC(=O)c1cccc(-c2cc(O)cc(OC(=O)NC3CCCCC3)c2)c1
inactive: outcome [1] | max response [2] -15.7% | outcome [3] inactive [at 17.4 µM] | Potency [4] | Potency [5] | Potency [7] | Potency [8] | Potency [9] | Potency [10] | Potency [11] | Potency [12] | Potency [13]

CC1C/C=C/C=C\CCCCC(O)C/C=C/C(=O)O1 (centres undefined)
inactive: max response [1] 1.87% | outcome [2] | Potency [4] | outcome [14] | Potency [5] | Potency [6] | Potency [7] | Potency [8] | Potency [9] | Potency [10] | Potency [11] | Potency [12] | Potency [13]

CNC(=O)c1ccc2cc([C@@]3(O)CCn4cncc43)ccc2c1
inactive: outcome [1] | outcome [2] | Potency [4] | outcome [14] | Potency [5] | Potency [6] | Potency [7] | Potency [8] | Potency [9] | Potency [10] | Potency [11] | Potency [12] | Potency [13]

Reference: PubChem BioAssay (NCATS)
